Laboratory results taken from the antibiotic and cytotoxicity screens of Wong et al. (2023).
Among all 39,000 compounds or so, about 3,300 (8.5%) were called active. This excerpt belongs to a sample that is enriched for actives.

The molecules below were run on HepG2 (assay: cytotoxicity call (relative viability < 0.9)). Settings: 10 µM.
COCC(=O)Nc1ccc2c(c1)C(=O)N(C)C[C@@H](OC)[C@@H](C)CN(Cc1ccccc1OC)[C@H](C)CO2 was tested, and the cytotoxicity call was “inactive”.
With C[C@@H]1CCCCO[C@@H](CN(C)S(=O)(=O)c2ccc(F)cc2)[C@@H](C)CN([C@@H](C)CO)C(=O)c2cc(NC(=O)Nc3ccc(F)cc3)ccc2O1 the cytotoxicity call was “active”.
For Cc1ccc(S(=O)(=O)Nc2ccc3c(c2)C(=O)N([C@@H](C)CO)C[C@@H](C)[C@H](CN(C)Cc2ccc(C(F)(F)F)cc2)OCCCC[C@@H](C)O3)cc1, the cytotoxicity call was “active”.
For C[C@@H]1CN([C@@H](C)CO)C(=O)c2cccc(NC(=O)c3ccncc3)c2O[C@@H]1CN(C)Cc1ccc(Oc2ccccc2)cc1, the cytotoxicity call was “inactive”.
In the case of C[C@H]1CN([C@@H](C)CO)C(=O)Cc2cc(NC(=O)Nc3ccc(C(F)(F)F)cc3)ccc2O[C@H]1CN(C)Cc1ccc(-c2ccccc2)cc1, the cytotoxicity call is reported as “active”.
In the case of CC(C)NC(=O)N(C)C[C@@H]1OCCCC[C@H](C)Oc2ccc(NC(=O)Nc3ccc(C(F)(F)F)cc3)cc2C(=O)N([C@@H](C)CO)C[C@@H]1C, the cytotoxicity call is reported as “active”.
C[C@@H]1CN([C@H](C)CO)C(=O)Cc2cc(NC(=O)Nc3cccc4ccccc34)ccc2O[C@@H]1CN(C)Cc1ccccc1 was tested, and the cytotoxicity call was “active”.
In the case of C[C@@H]1CN([C@H](C)CO)C(=O)c2cc(NC(=O)Nc3ccc(F)cc3)ccc2O[C@@H](C)CCCCO[C@H]1CN(C)Cc1ccccc1, the cytotoxicity call is reported as “active”.
CC(=O)OC1CCC2(C)C(CCC3C2CC(=O)C2(C)C3CC3OC4(CCC(C)CO4)C(C)C32)C1 (centres undefined) was tested, and the cytotoxicity call was “inactive”.
Cc1ccc(S(=O)(=O)Nc2ccc3c(c2)C(=O)N([C@@H](C)CO)C[C@H](C)[C@@H](CN(C)C(=O)C2CCCCC2)OCCCC[C@@H](C)O3)cc1 was tested, and the cytotoxicity call was “active”.
With CCOC(=O)c1c(CN2CCN(c3ccccc3)CC2)n(-c2ccccc2)c2cc(Br)c(OC)cc12 the cytotoxicity call was “inactive”.
In the case of CN1CCN(C(=O)C[C@H]2CC[C@@H]3[C@H](COC[C@@H](O)CN3S(=O)(=O)c3cccc(Cl)c3)O2)CC1, the cytotoxicity call is reported as “inactive”.
For C[C@H]1CN([C@@H](C)CO)C(=O)Cc2cc(NC(=O)CCC(F)(F)F)ccc2O[C@@H]1CN(C)C(=O)Nc1cccc2ccccc12, the cytotoxicity call was “inactive”.
CCNC(=O)c1cc2c(c(-c3cccc(-c4cccc(F)c4)c3)n1)[C@@H](CCO)N([S@](=O)C(C)(C)C)C2 was tested, and the cytotoxicity call was “inactive”.
Cc1cccc(Nc2ccccc2C(=O)O)c1C was tested, and the cytotoxicity call was “inactive”.
In the case of CCC(=O)O[C@H]1[C@H](O[C@@H]2[C@@H](C)[C@H](O[C@H]3C[C@@](C)(OC)[C@@H](O)[C@H](C)O3)[C@@H](C)C(=O)O[C@H](CC)[C@@](C)(O)[C@H](O)[C@@H](C)C(=O)[C@H](C)C[C@@]2(C)O)O[C@H](C)C[C@@H]1N(C)C, the cytotoxicity call is reported as “inactive”.
In the case of O=C(C[C@H]1CC[C@@H]2[C@H](COC[C@@H](O)CN2Cc2cc(F)ccc2F)O1)N[C@@H]1CCN(Cc2ccccc2)C1, the cytotoxicity call is reported as “active”.
With CC(C)NC(=O)Nc1ccc2c(c1)CC(=O)N([C@@H](C)CO)C[C@H](C)[C@H](CN(C)S(=O)(=O)c1ccc(Cl)cc1)O2 the cytotoxicity call was “inactive”.
O=C1c2c(O)cccc2Cc2cccc(O)c21 was tested, and the cytotoxicity call was “inactive”.
In the case of C[C@@H]1CCCCO[C@@H](CN(C)Cc2ccc(Cl)c(Cl)c2)[C@@H](C)CN([C@H](C)CO)C(=O)c2cc(NC(=O)CCCN(C)C)ccc2O1, the cytotoxicity call is reported as “active”.
For COCC#Cc1ccc2c(c1)O[C@H](CN(C)S(=O)(=O)c1ccc(C)cc1)[C@@H](C)CN([C@@H](C)CO)S2(=O)=O, the cytotoxicity call was “inactive”.
C[C@H](CO)N1C[C@H](C)[C@H](CN(C)C(=O)Nc2ccc(C(F)(F)F)cc2)OCCCC[C@H](C)Oc2ccc(NC(=O)Nc3ccccc3)cc2C1=O was tested, and the cytotoxicity call was “inactive”.
For COc1ccccc1CNC(=O)C[C@@H]1C[C@@H]2c3cc(NC(=O)Cc4ccncc4)ccc3O[C@@H]2[C@@H](CO)O1, the cytotoxicity call was “inactive”.
For Cc1cc(C(=O)Nc2cccc3c2O[C@H](CN(C)S(=O)(=O)c2ccc(Cl)cc2)[C@@H](C)CN([C@@H](C)CO)C3=O)n(C)n1, the cytotoxicity call was “inactive”.
With C[C@H](CO)N1C[C@H](C)[C@H](CN(C)Cc2ccc(C(F)(F)F)cc2)Oc2ccc(NC(=O)Nc3ccc(C(F)(F)F)cc3)cc2CC1=O the cytotoxicity call was “active”.
In the case of C[C@@H]1CN([C@@H](C)CO)C(=O)c2cc(NC(=O)c3ccccc3)ccc2O[C@@H](C)CCCCO[C@@H]1CN(C)Cc1ccc2c(c1)OCO2, the cytotoxicity call is reported as “inactive”.
For O=C(C[C@@H]1CC[C@H](NC(=O)c2ccc(F)cc2)[C@@H](CO)O1)NCc1ccncn1, the cytotoxicity call was “inactive”.
With C[C@H]1CCCCO[C@H](CN(C)S(=O)(=O)c2ccc(F)cc2)[C@@H](C)CN([C@@H](C)CO)C(=O)c2cc(NS(=O)(=O)c3ccc(Cl)cc3)ccc2O1 the cytotoxicity call was “active”.
With CCc1nn(CCCN2CCN(c3cccc(Cl)c3)CC2)c(=O)n1CCOc1ccccc1 the cytotoxicity call was “active”.
In the case of C=CCC[C@H](Cc1ccc(F)cc1)C(=O)O[C@@H](CNC(=O)[C@@H](CC=C)CC(=O)N[C@H](CO)Cc1ccccc1)c1ccccc1, the cytotoxicity call is reported as “inactive”.
Cc1cc(C(=O)N2CCNC(=O)C2(C)C)no1 was tested, and the cytotoxicity call was “inactive”.
With O=C(C[C@@H]1CC=CCC[C@H](Cc2ccc(F)cc2)C(=O)OC[C@@H](Cc2c[nH]c3ccccc23)NC1=O)N[C@@H](CO)Cc1ccccc1 the cytotoxicity call was “inactive”.
